Data on 5 compounds can be found in PubChem BioAssay (EPA / NIEHS).

Assay [1] in a line: ATG_GRE_CIS: Attagene CIS-FACTORIAL HepG2 Assay for human Glucocorticoid Response Elements (GRE) (AID 2282947). The note with it: HepG2 GRE cis-reporter, Attagene multiplex mRNA; actives raise or lower the signal. The procedure, abridged:
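Reporter transcripts read by RT-PCR with capillary electrophoresis fluorescence after a 24 h chemical exposure of HepG2 cells transiently transfected with multiple cis-element reporter units. Gain or loss fitted against DMSO.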

Assay [2] has as its target Hypoxia-inducible factor 1-alpha (Homo sapiens) (UniProt Q16665). Nature of the assay: ATG_HIF1a_CIS: Attagene CIS-FACTORIAL HepG2 Assay for human Hypoxia Inducible Factor 1 (HIF1A) (AID 2282951). The note with it: HepG2 Attagene cis-factorial HIF1a reporter transcription; actives raise or lower the signal. The gist of the method: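 HepG2 cells transiently transfected with multiplexed cis-promoter reporter units; reporter mRNA read 24 h after dosing by RT-PCR, 6-FAM primer-extension labelling, HpaI digestion and capillary electrophoresis. Bidirectional fit versus DMSO baseline.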

Assay [3] has as its target Transcription factor Sp1 (Homo sapiens) (UniProt P08047). As to the kind of experiment: ATG_Sp1_CIS: Attagene CIS-FACTORIAL HepG2 Assay for human Specificity Protein 1 (Sp1) (AID 2282961). As to conditions: HepG2 Sp1 cis-reporter transcription, actives raise or lower the signal. The gist of the method: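 HepG2 cells transiently transfected with multiple reporter transcription units driven by cis-regulatory elements; Sp1-responsive reporter mRNA measured 24 h after dosing by RT-PCR and capillary electrophoresis fluorescence, fitted bidirectionally against DMSO baseline.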

The target in assay [4] is Signal transducer and activator of transcription 3 (Homo sapiens) (UniProt P40763). Nature of the assay: ATG_STAT3_CIS: Attagene CIS-FACTORIAL HepG2 Assay for human Signal Transducer and Activator of Transcription 3 (STAT3) (AID 2282963). The note with it: HepG2, Attagene cis-factorial STAT3 reporter transcription; actives raise or lower the signal. The gist of the method:
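Readout is reporter transcript quantified by RT-PCR and capillary electrophoresis, with 6-FAM primer extension and HpaI digestion. Total RNA is taken 24 h after dosing transiently transfected HepG2 carrying cis-regulated reporter units. Bidirectional fit against DMSO.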

The nature of assay [5]: ATG_TCF_b_cat_CIS: Attagene CIS-FACTORIAL HepG2 Assay for human T-Cell-Factor with beta-catenin (TCF/b-cat) (AID 2282965). The note with it: HepG2 TCF/beta-catenin cis-reporter transcription, actives raise or lower the signal. The procedure, abridged:
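Endogenous TCF/LEF activity read as reporter transcript level via RT-PCR and capillary electrophoresis fluorescence in transfected HepG2, 24 h exposure; gain or loss of signal fitted against DMSO controls.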

The nature of assay [6]: ATG_TAL_CIS: Attagene CIS-FACTORIAL HepG2 Assay for human TAL Basal Promoter (AID 2282966).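 Further: background control endpoint measuring basal TAL promoter reporter mRNA not a specific factor.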 As to conditions: HepG2 Attagene cis-factorial TAL promoter reporter; actives raise or lower the signal. The gist of the method:
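Endogenous transcription-factor activity is sensed in HepG2 cells through transfected cis-promoter reporter constructs. After 24 h dosing, reporter transcripts are quantified by RT-PCR and capillary electrophoresis. Gain or loss of signal is fitted relative to DMSO.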

Assay [7] can be described thus: ATG_TGFb_CIS: Attagene CIS-FACTORIAL HepG2 Assay for human Transforming Growth Factor (TGF) (AID 2282967). The note with it: HepG2 Attagene CIS TGFb reporter, mRNA transcription; actives raise or lower the signal. The gist of the method: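 HepG2 cells transiently transfected with cis-promoter-driven multiplexed reporter units; 24 h compound exposure. Reporter mRNA measured by RT-PCR, 6-FAM labeling, HpaI digestion and capillary electrophoresis; bidirectional fit versus DMSO baseline.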

Assay [8] can be described thus: ATG_VDRE_CIS: Attagene CIS-FACTORIAL HepG2 Assay for human Vitamin D Receptor Element (VDRE) (AID 2282968). As to conditions: HepG2 VDRE cis-reporter transcription, actives raise or lower the signal. The procedure, abridged:
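Readout is VDRE-driven reporter mRNA reflecting endogenous factor activity in human HepG2 cells, sampled 24 h post-dose. Quantification used labelled RT-PCR products separated by capillary electrophoresis; bidirectional analysis relative to DMSO.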

For assay [9], the target named is X-box-binding protein 1 (Homo sapiens) (UniProt P17861). Nature of the assay: ATG_Xbp1_CIS: Attagene CIS-FACTORIAL HepG2 Assay for human X-box Binding Protein 1 (XBP1) (AID 2282972). As to conditions: HepG2 XBP1 cis-element reporter, Attagene multiplex; actives raise or lower the signal. The procedure, abridged:
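Read-out: fluorescent reporter mRNA fragments resolved by capillary electrophoresis after RT-PCR. Human HepG2 liver cells carried transfected cis-promoter reporter units and were exposed to chemicals for 24 hours. Gain or loss of signal fitted relative to DMSO baseline.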

Assay [10] can be described thus: ATG_NFI_CIS: Attagene CIS-FACTORIAL HepG2 Assay for human Nuclear Factor I (NFI) (AID 2282989). The note with it: HepG2 cis-regulatory reporter, NFI response element transcription; actives raise or lower the signal. The gist of the method: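 HepG2 cells transiently transfected with cis-element-driven multiplexed reporter transcription units, dosed for 24 h. Reporter mRNA quantified by RT-PCR, fluorescent labelling, HpaI digestion and capillary electrophoresis; bidirectional fit versus DMSO baseline.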

For assay [11], the target named is Myc proto-oncogene protein (Homo sapiens) (UniProt P01106). Nature of the assay: ATG_Myc_CIS: Attagene CIS-FACTORIAL HepG2 Assay for human Myelocytomatosis (Myc) Proto-Oncogene Transcription Factor (AID 2282990). The note with it: HepG2, Attagene cis-reporter transcription factor activity; actives raise or lower the signal. The gist of the method: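 After 24 h chemical treatment of HepG2 cells carrying multiplexed cis-regulated reporter constructs, reporter transcripts quantified by RT-PCR and capillary electrophoresis of fluorescent fragments. Gain or loss fitted against DMSO baseline.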

Assay [12] can be described thus: ATG_NRF2_ARE_CIS: Attagene CIS-FACTORIAL HepG2 Assay for human Nuclear Factor Erythroid 2 Related Factor 2 (NFR2) response to Antioxidant Response Elements (ARE) (AID 2282992). As to conditions: HepG2 Attagene ARE/NRF2 reporter, transcription factor activity; actives raise or lower the signal. The procedure, abridged:
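Readout: reporter mRNA quantified by RT-PCR plus FAM-labelled primer extension, HpaI digestion and capillary electrophoresis, 24 h after dosing transfected HepG2 cells. Gain or loss of signal is fitted bidirectionally against DMSO baseline.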

Assay [13] can be described thus: ATG_Oct_MLP_CIS: Attagene CIS-FACTORIAL HepG2 Assay for human Octamer-Binding Transcription Factor (Oct) (AID 2282993). The note with it: HepG2 Attagene cis-factorial Oct reporter, mRNA; actives raise or lower the signal. The gist of the method: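 HepG2 cells transiently transfected with cis-promoter-driven multiplexed reporter transcription units, dosed for 24 h. Reporter mRNA quantified by RT-PCR, fluorescent labelling, HpaI digestion and capillary electrophoresis; bidirectional fits versus DMSO baseline.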

The target in assay [14] is Peroxisome proliferator-activated receptor gamma (Homo sapiens) (UniProt P37231). Nature of the assay: ATG_PPARg_TRANS: Attagene TRANS-FACTORIAL HepG2 Assay for human Peroxisome Proliferator-activated Receptor-gamma (PPARg) (AID 2283007; active means hit-call score of the fitted dose curve at least 0.9, where 1 is the maximum). The procedure, abridged:
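HepG2 cells transiently transfected with multiplexed GAL4-UAS reporter units and exogenous chimeric NR-Gal4 proteins; reporter mRNA quantified after 24 h compound exposure by RT-PCR, fluorescent labelling, HpaI digestion and capillary electrophoresis; gain-of-signal fitted versus DMSO baseline.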

Assay [15] deals with Aryl hydrocarbon receptor (Homo sapiens) (UniProt P35869). As to the kind of experiment: ATG_Ahr_CIS: Attagene CIS-FACTORIAL HepG2 Assay for human Aryl Hydrocarbon Receptor (Ahr) (AID 2282930). As to conditions: HepG2 AhR cis-factorial reporter transcription; actives raise or lower the signal. The gist of the method:
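Reporter mRNA levels, quantified by RT-PCR and fluorescent capillary electrophoresis, reflect endogenous AhR transcriptional activity in HepG2 cells carrying transfected cis-promoter reporter constructs. Readout at 24 h post-dose; gain or loss fitted against DMSO baseline.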

The nature of assay [16]: ATG_TA_CIS: Attagene CIS-FACTORIAL HepG2 Assay for human TA Basal Promoter (AID 2282964). As to conditions: HepG2 Attagene CIS-factorial TA basal promoter reporter; actives raise or lower the signal. The gist of the method:
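HepG2 cells transiently transfected with multiplexed cis-promoter reporter units, dosed 24 h. Reporter mRNA measured by RT-PCR, 6-FAM labelling, HpaI digestion and capillary electrophoresis; bidirectional fit versus DMSO baseline, serving as background control.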

Assay [17] can be described thus: ATG_M_32_TRANS: Attagene TRANS-FACTORIAL HepG2 Assay for M32 Transcription Factor (Internal Marker) (AID 2282984; active means hit-call score of the fitted dose curve at least 0.9, where 1 is the maximum). As to conditions: HepG2 Attagene TRANS M32 internal marker reporter. The procedure, abridged: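 Internal background reporter in transfected HepG2: after 24 h chemical exposure, RNA reverse-transcribed, reporter cDNA amplified, fluorescently labelled and HpaI-cut, then sized by capillary electrophoresis. Gain of signal fitted against DMSO control.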

Assay [18] addresses Transcriptional activator Myb (Homo sapiens) (UniProt P10242). As to the kind of experiment: ATG_Myb_CIS: Attagene CIS-FACTORIAL HepG2 Assay for human Myeloblastosis (Myb) Proto-Oncogene Transcription Factor (AID 2282986). The note with it: HepG2 Attagene CIS-FACTORIAL Myb reporter transcription; actives raise or lower the signal. The gist of the method:
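HepG2 cells were transiently transfected with cis-regulated multiple reporter transcription units reflecting endogenous Myb activity, then exposed to compound for 24 hours. Reporter mRNA was measured by RT-PCR with capillary electrophoresis; bidirectional fitting versus DMSO baseline.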

Assay [19] has as its target Cellular tumor antigen p53 (Homo sapiens) (UniProt P04637). Nature of the assay: ATG_p53_CIS: Attagene CIS-FACTORIAL HepG2 Assay for human p53 Transcription Factor (AID 2282994). The note with it: HepG2 p53 cis-element reporter, Attagene mRNA; actives raise or lower the signal. The gist of the method:
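Read-out: reporter mRNA by RT-PCR plus capillary electrophoresis with fluorescence detection. Human HepG2 liver cells carried transfected multi-reporter cis-element constructs, dosed 24 h. Gain or loss of signal fitted bidirectionally against DMSO control.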

Assay [20] shares this target. Nature of the assay: TOX21_p53_BLA_p4_ratio: Tox21 HCT-116 p53 Agonism Beta-lactamase Assay, Ratio, Phase 4 (AID 2283601; active means hit-call score of the fitted dose curve at least 0.9, where 1 is the maximum). The gist of the method: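 Signal is the blue/green (460nm/530nm) ratio of cleaved versus uncleaved CCF4-AM substrate, read after 2 h substrate loading. Cells were HCT116 carrying the p53-responsive beta-lactamase reporter, dosed 16 h at 37C, 5% CO2; CellTiter-Glo measured in parallel.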

Inconclusive results are not listed. Calls of active or inactive are those of the source. How the source made its calls, unless noted: active means hit-call score of the fitted dose curve at least 0.9, where 1 is the maximum; inactive means score below 0.9.

Chain of Myc proto-oncogene protein (Homo sapiens) (P01106 whole entry, looked up, the tested form may be a part): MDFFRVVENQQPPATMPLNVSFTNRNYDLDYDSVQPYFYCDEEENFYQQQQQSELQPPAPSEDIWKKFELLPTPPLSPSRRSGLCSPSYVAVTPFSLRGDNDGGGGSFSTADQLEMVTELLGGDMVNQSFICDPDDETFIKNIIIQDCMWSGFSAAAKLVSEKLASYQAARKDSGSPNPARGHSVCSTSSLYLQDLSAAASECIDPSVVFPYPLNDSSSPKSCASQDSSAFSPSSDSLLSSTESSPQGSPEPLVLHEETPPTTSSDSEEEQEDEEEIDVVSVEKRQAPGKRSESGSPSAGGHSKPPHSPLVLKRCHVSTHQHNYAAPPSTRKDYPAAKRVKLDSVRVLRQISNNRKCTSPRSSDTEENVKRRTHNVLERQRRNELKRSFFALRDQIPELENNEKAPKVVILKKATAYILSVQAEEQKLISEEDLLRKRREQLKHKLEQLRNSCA
Chain of Transcription factor Sp1 (Homo sapiens) (P08047 whole entry, looked up): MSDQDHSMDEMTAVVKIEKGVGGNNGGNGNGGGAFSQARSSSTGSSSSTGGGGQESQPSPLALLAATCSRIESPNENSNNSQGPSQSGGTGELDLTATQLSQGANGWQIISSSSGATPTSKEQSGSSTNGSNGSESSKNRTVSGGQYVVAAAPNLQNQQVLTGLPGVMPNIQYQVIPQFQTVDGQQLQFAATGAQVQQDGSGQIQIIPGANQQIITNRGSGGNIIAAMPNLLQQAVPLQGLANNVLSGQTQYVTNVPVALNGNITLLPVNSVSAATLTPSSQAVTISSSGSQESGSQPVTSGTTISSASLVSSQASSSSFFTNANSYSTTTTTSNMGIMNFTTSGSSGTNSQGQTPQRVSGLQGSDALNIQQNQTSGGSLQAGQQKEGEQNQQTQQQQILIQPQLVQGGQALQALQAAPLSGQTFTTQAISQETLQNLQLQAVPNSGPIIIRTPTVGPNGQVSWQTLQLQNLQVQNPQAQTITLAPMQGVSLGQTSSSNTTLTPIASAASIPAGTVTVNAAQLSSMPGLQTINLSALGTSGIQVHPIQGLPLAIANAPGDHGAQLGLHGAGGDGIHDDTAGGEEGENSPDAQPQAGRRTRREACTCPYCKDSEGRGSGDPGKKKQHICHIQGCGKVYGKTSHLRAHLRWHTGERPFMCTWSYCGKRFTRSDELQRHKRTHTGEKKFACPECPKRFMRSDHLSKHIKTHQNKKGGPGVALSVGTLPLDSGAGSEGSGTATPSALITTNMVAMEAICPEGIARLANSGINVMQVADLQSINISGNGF
Chain of X-box-binding protein 1 (Homo sapiens) (P17861 whole entry, looked up, the tested form may be a part): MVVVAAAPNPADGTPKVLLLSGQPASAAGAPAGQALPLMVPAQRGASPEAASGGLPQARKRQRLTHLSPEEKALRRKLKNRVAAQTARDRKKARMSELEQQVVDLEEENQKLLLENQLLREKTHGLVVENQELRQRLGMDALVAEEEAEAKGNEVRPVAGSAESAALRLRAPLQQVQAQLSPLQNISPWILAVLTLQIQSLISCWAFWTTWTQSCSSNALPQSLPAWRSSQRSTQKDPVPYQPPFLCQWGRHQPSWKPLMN
Chain of Transcriptional activator Myb (Homo sapiens) (P10242 whole entry, looked up): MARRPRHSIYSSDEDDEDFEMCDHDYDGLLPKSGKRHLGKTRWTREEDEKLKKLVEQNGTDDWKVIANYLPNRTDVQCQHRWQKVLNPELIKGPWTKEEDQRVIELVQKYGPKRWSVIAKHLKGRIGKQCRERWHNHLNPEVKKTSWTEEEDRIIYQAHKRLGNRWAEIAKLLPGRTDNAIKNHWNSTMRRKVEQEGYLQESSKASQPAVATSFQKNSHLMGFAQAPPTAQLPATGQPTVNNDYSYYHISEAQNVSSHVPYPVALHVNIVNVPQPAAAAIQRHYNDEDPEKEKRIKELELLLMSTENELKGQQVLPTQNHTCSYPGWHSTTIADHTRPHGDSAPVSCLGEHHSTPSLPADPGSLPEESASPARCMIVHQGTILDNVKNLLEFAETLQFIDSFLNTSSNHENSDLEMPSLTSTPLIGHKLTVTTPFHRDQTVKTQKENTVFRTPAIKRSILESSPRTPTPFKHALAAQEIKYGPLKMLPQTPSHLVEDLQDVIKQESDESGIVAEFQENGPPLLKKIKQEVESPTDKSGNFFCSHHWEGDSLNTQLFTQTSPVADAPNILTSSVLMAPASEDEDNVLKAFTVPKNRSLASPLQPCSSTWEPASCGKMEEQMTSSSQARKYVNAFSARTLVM
Chain of Aryl hydrocarbon receptor (Homo sapiens) (P35869 whole entry, looked up): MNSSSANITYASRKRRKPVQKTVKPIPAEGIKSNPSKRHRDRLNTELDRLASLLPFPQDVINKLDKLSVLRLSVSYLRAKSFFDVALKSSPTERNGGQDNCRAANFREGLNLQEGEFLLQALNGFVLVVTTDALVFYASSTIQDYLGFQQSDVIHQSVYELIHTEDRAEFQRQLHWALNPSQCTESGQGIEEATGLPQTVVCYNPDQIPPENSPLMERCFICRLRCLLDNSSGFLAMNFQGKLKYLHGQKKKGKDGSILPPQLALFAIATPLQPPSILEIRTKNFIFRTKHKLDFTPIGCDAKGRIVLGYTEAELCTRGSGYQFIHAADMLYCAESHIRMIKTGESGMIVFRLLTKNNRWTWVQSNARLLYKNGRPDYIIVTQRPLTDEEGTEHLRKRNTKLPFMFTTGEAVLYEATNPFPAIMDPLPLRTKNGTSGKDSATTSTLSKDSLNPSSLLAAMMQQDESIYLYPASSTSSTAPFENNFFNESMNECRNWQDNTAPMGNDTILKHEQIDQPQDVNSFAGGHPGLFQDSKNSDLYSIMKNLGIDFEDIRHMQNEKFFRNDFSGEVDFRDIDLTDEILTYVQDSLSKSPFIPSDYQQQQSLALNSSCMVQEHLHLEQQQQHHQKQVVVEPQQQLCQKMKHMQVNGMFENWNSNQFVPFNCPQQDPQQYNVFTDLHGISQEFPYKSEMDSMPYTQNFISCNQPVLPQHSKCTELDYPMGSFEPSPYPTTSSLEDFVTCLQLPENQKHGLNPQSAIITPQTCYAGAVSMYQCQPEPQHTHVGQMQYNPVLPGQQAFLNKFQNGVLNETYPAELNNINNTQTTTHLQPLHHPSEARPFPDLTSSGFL
Chain of Peroxisome proliferator-activated receptor gamma (Homo sapiens) (P37231 whole entry, looked up, the tested form may be a part): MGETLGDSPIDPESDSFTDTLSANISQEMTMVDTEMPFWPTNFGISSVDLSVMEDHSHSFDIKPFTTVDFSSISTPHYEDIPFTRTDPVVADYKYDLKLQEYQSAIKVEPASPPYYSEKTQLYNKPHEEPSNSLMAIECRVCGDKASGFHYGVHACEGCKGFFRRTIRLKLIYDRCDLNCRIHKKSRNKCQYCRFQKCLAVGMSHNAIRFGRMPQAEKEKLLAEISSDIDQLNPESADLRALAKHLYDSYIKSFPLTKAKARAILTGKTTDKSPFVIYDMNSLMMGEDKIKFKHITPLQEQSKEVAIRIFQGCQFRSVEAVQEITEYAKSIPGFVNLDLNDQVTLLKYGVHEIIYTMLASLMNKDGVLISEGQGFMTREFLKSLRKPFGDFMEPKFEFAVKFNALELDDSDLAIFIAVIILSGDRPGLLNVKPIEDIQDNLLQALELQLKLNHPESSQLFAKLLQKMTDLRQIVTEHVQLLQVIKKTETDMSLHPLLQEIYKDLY
Chain of Hypoxia-inducible factor 1-alpha (Homo sapiens) (Q16665 whole entry, looked up): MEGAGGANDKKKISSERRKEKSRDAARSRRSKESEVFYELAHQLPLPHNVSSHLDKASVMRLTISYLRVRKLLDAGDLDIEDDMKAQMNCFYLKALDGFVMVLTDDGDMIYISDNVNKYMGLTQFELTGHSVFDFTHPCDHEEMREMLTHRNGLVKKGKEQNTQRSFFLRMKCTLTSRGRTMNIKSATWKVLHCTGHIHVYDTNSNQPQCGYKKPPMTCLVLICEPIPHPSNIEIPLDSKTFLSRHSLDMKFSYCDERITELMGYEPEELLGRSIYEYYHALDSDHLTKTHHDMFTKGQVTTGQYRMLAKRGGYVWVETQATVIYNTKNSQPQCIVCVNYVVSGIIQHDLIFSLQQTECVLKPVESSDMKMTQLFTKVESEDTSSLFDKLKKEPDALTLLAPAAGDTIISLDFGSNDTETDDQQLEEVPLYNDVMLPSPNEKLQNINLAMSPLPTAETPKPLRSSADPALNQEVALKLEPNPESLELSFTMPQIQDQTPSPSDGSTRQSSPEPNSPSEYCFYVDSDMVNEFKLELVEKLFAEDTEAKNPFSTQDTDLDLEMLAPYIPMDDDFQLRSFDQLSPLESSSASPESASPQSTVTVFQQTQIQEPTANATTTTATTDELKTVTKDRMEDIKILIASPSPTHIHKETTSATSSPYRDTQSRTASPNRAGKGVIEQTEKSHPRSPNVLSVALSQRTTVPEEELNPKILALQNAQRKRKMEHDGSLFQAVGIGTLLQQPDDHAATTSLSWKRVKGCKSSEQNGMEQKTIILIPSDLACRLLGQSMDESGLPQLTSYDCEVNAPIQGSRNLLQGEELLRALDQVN
Chain of Cellular tumor antigen p53 (Homo sapiens) (P04637 whole entry, looked up): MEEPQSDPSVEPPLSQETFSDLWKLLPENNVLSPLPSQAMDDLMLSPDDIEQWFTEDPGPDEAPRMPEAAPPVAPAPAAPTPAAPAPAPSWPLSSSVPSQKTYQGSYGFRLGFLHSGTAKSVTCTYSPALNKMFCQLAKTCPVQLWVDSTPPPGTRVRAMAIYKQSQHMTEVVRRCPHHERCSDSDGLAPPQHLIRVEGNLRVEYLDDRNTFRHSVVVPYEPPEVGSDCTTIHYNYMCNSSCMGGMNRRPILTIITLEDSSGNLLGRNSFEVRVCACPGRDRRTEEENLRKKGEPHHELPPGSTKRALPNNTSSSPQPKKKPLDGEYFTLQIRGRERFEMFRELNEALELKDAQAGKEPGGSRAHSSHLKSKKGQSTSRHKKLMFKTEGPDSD

On to `C[N+](C)=CCl`, for which the compound was classed as inactive in assay [1], in [2], in assay [3], in [4], in [5] and in assay [6]. Besides, the outcome in assay [7], in assay [8], in [9], in [10], in assay [11] and in [12] was inactive. The result in assay [13] and in assay [14] was inactive.
As for `CC1CCCC1.[C-]#[O+].[C-]#[O+].[C-]#[O+].[Mn]`, the concentration at half-maximal activity (AC50) in [15] was 12.5 µM (active). Further, the compound was called inactive in [1], in [2], in assay [16], in [5], in assay [6] and in assay [7]. The result in [8], in [9], in assay [17], in [18], in assay [10] and in assay [11] was inactive. Also, the outcome in assay [12], in assay [13], in assay [19] and in [20] was inactive.
With `ClCC(Cl)Cl`, the compound was called inactive in assay [15], in [1], in assay [2], in assay [3], in assay [4] and in assay [16]. The outcome in [5], in assay [6], in assay [7], in [8], in [9] and in [10] was inactive. Moreover, the compound was classed as inactive in assay [11], in [12], in assay [13], in [19] and in [14].
As for `Clc1ccc(-c2ccccc2)cc1`, the compound was classed as inactive in [15], in assay [1], in assay [2], in [16], in assay [5] and in assay [6]. The compound was called inactive in assay [7], in assay [8], in assay [9], in assay [17], in [18] and in [11]. Also, the compound was called inactive in assay [13], in [19] and in assay [14]. Moreover, the AC50 was 117 µM (active) in assay [3] and 149 µM (active) in assay [12].
For `CC(C)c1ccc(O)cc1`, the outcome in [1], in assay [2], in assay [3], in [16], in assay [6] and in assay [7] was inactive. Moreover, the outcome in assay [8], in assay [9], in [18], in [10], in [11] and in [13] was inactive. Moreover, the outcome in [19], in assay [14] and in assay [20] was inactive. Also, the AC50 in assay [5] was 131 µM (active); in assay [12], 49.6 µM (active).
